Assay outcomes: PubChem BioAssay, National Center for Advancing Translational Sciences (NCATS)
TrxR1 inh: blocks rat thioredoxin reductase 1; O89049; recombinant rTrxR1, NADPH fluorescence consumption, selenite substrate; Potency, µM (doses to about 114 µM), hits mostly inhibitors; 1% of 390,000 active; note: nearly all actives have a fitted effect of over 65% in size
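Rat TrxR1 (90 nM in the dispensed reagent) was pre-reduced with 400 uM NADPH for 5 min at room temperature, then incubated with compound for 15 min. After 400 uM selenite was added, NADPH fluorescence (Ex 340/Em 450 nm) was followed for 8 min.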
GALK inhibitor: galactokinase (human) inhibition; P51570; Purified GALK, Kinase-Glo residual ATP luminescence; Potency, µM (doses to about 57.5 µM), usual class: inhibitors; 0.007% of 270,000 active
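5 nM enzyme, 35 uM ATP, 100 uM galactose, 20 mM HEPES pH8.0, 5 mM MgCl2; 1 h RT; residual ATP by Kinase-Glo Plus luminescence, qHTS format.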
TrxR1 substrate: substrates of rat thioredoxin reductase 1 | O89049 | purified TrxR1 substrate turnover, NADPH consumption readout | Potency, µM (top dose mostly 114 µM) | 0.01% of 390,000 active | AID 588456; note: nearly all actives have a fitted effect of over 50% in size
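Rat TrxR1, dispensed at 90 nM, was prereduced with 400 uM NADPH (final) for 5 min at ~22 deg C, then incubated with compound 15 min before 400 uM selenite. A first-read NADPH fluorescence drop versus no-compound background flagged substrates.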
Giardia killer: kills Giardia lamblia; Giardia lamblia trophozoite viability; activity change, % at 7.66 µM, hits read low; 0.15% of 340,000 active; AID 540267; in the data active = activity change below about -80%; inconclusive = between about -30% and that limit;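 note: parasites exposed to compound for two days anaerobically before the ATP read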
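Anaerobic 48 hrs incubation at 37 deg C of 100 trophozoites/well with test compounds; ATPLite 1-Step luminescence, 15-30 min RT, reports cellular ATP as viability.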
PI4K2A block: blocks human PI4K2A kinase activity. Q9BTU6. purified PI4K2A, ADP-Glo luminescence, 1 h; stronger effect = lower value. activity change, negative = inhibition, % at 76.9 µM. 0.13% of 420,000 active. AID 1346378; in the data active = activity change below about -50%; inconclusive = mostly about -30% to -49%
Target sequence (Q9BTU6 whole entry, looked up): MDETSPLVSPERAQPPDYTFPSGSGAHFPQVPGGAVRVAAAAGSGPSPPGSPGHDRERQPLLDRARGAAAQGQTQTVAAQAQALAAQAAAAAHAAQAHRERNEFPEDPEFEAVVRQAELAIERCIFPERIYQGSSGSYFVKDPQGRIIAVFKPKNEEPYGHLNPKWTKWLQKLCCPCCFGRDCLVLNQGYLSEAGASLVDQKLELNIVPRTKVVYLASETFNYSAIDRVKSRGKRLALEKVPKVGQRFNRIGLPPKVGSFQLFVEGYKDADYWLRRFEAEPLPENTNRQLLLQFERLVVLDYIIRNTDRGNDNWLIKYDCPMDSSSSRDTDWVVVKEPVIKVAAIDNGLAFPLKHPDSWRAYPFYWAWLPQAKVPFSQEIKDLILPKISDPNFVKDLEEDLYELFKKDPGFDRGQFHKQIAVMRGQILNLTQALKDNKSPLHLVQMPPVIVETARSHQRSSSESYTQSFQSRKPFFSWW
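ADP-Glo luminescence measured ADP generated by PI4K2A enzyme (4 ug/mL before mixing) with 1.2 mM PI substrate (pre-mix) and 300 microM ATP (pre-mix). Tris pH7.5 buffer with MgCl2, Triton X-100; 1 h reaction at ambient temperature.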
Coupling enz: inhibits coupling enzyme system, counter-screen for aldolase hits | coupling enzyme system counterscreen, AmpLite Red fluorescence | activity change, negative = inhibition, % at 58.2 µM, hits read low | 0.67% of 290,000 active; in the data active = activity change below about -30%
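Coupling enzymes only (glyceraldehyde-3-phosphate) + compound, at 57.5 uM final, 10 min RT; add substrate/coupling/AmpLite Red mix, 20 min RT; fluorescence ex 525/em 598 nm. Actives flag coupling-system interference.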
Hits are given with their value; [ ] = remark or other dose. Hits are enriched below; roughly 1.5% of the tested compounds scored in any of these assays. Unless noted, calls come from the whole dose curve; as a rule, active = well fitted curve in the direction sought with a large enough effect; inconclusive = small, poorly fitted or top-dose-only effect, or another doubt; inactive = no such curve, though single readings can be large; an effect the other way counts as inactive or inconclusive.

O=Cc1ccc2oc3nc4n(c(=O)c3c(=O)c2c1)CCCS4 was read as TrxR1 inh inactive, GALK inhibitor inactive, TrxR1 substrate inactive, Giardia killer inactive, PI4K2A block -61.7 and Coupling enz inactive.
Screening CC(=O)N(C)C1=C(N2CCOCC2)C(=O)c2ccccc2C1=O returned TrxR1 inh inactive, GALK inhibitor inactive, TrxR1 substrate inactive, Giardia killer inactive, PI4K2A block inactive and Coupling enz -56.
Screening CC(=O)Nc1ccc(NC(=O)c2nc(S(=O)(=O)Cc3cccc(C)c3)ncc2Cl)cc1 returned TrxR1 inh 10µM, GALK inhibitor inactive, TrxR1 substrate inactive, Giardia killer inactive and PI4K2A block inconclusive.
For COc1ccc(C(=O)NC(=S)Nc2ccc(S(=O)(=O)Nc3cc(C)on3)cc2)cc1OC the results were TrxR1 inh inconclusive, GALK inhibitor inactive, TrxR1 substrate inactive, Giardia killer inactive, PI4K2A block inactive and Coupling enz inactive.
Screening COc1cccc(-n2nc(C#N)c(Cl)cc2=O)c1 returned TrxR1 inh 4µM, GALK inhibitor inactive, TrxR1 substrate inactive, Giardia killer inactive, PI4K2A block inactive and Coupling enz inactive.
Screening C/C=C\C=C\C(=O)N1CC2(CC(c3cccc(NC(=O)COc4ccc(Cl)cc4)c3)=NO2)C[C@H]1C(N)=O (some centres undefined) returned TrxR1 inh 25µM, GALK inhibitor inactive, TrxR1 substrate inactive, Giardia killer inactive, PI4K2A block inactive and Coupling enz inactive.
Screening CCOC(=O)[C@H](CCc1ccccc1)N[C@@H](C)C(=O)N1C(=O)N(C)C[C@H]1C(=O)O returned PI4K2A block inactive.
`COc1cc(/C=C/c2nc(C#N)c(NC3CCCCC3)o2)cc(OC)c1OC` gave TrxR1 inh inactive, TrxR1 substrate inactive and PI4K2A block inactive.
For Cc1ccc(N2C(=O)C3C4C=CC(CNC(=S)Nc5cccc(Cl)c5)(O4)C3C2=O)cc1 (centres undefined) the results were TrxR1 inh 7.9µM, GALK inhibitor inactive, TrxR1 substrate inactive, Giardia killer inactive, PI4K2A block inactive and Coupling enz inactive.
Screening Cc1ccc(Cn2c(C)c(CNCc3ccccc3F)c(C(=O)O)c2C)cc1 returned TrxR1 inh inactive, TrxR1 substrate inactive and PI4K2A block inactive.
For Cc1cccc(NC(=O)c2nc(S(C)(=O)=O)ncc2Cl)c1 the results were TrxR1 inh 7.1µM, TrxR1 substrate inactive and PI4K2A block inactive.
For Nc1ccc2c(c1)C(=O)C(=O)c1ccccc1-2 the results were TrxR1 inh 6.3µM, GALK inhibitor 6.3µM, TrxR1 substrate 4µM, Giardia killer inactive, PI4K2A block inconclusive and Coupling enz inactive.
Screening Cc1ccc(-c2nnc(N3CCN(C(=O)c4ccco4)CC3)c3ccccc23)cc1 returned TrxR1 inh 56µM, GALK inhibitor inactive, TrxR1 substrate inactive, Giardia killer inactive, PI4K2A block inactive and Coupling enz inactive.
CCCC/C=C1/CCC(CN(C)C)C1=O (centres undefined) was read as TrxR1 inh 0.63µM, TrxR1 substrate inactive[11.4 µM], Giardia killer inactive and PI4K2A block inactive.
O=C(CNCCC1=CCCCC1)Nc1ccccc1N1CCCCC1 was read as TrxR1 inh inactive, GALK inhibitor inactive, TrxR1 substrate inactive, Giardia killer inactive, PI4K2A block inactive and Coupling enz -42.
Brc1ccc(C2Nc3cccc4cccc(c34)N2)o1 was read as TrxR1 inh 25.1µM, GALK inhibitor inactive, TrxR1 substrate inactive, Giardia killer inactive, PI4K2A block inactive and Coupling enz inactive.
COc1cccc(/C=C2/CCC(CN(C)C)C2=O)c1 (centres undefined) was read as TrxR1 inh 1.1µM, TrxR1 substrate inactive[11.4 µM], Giardia killer inactive and PI4K2A block inactive.
For Cc1cc(-c2csc(N)n2)c(C)n1C the results were TrxR1 inh inconclusive, GALK inhibitor inactive, TrxR1 substrate inactive, Giardia killer inactive, PI4K2A block inactive and Coupling enz inactive.
`CCOc1cccc(C(=O)NC(=S)Nc2cccnc2)c1` gave TrxR1 inh inactive, TrxR1 substrate inactive, Giardia killer inactive, PI4K2A block inactive and Coupling enz inactive.
C=C1CCC2C(C)(C)CCC[C@]2(C)[C@H]1CC1=C(O)C(=O)C(CO)=CC1=O (some centres undefined) was read as PI4K2A block inactive.
CC(NC(=O)c1ccc(Cl)c(Cl)c1)c1ccc(-c2ccccc2)cc1 (centres undefined) was read as TrxR1 inh inactive[2.29 µM], GALK inhibitor inactive, TrxR1 substrate inactive, Giardia killer inactive, PI4K2A block inactive and Coupling enz inactive.
C[C@@H](O[C@H]1OCCN(Cc2n[nH]c(=O)[nH]2)[C@H]1c1ccc(F)cc1)c1cc(C(F)(F)F)cc(C(F)(F)F)c1 was read as PI4K2A block inactive.
Cn1ncc(SCc2ccccc2)c(Cl)c1=O was read as TrxR1 inh inactive, GALK inhibitor inactive, TrxR1 substrate inactive, Giardia killer inactive, PI4K2A block inactive and Coupling enz inactive.
For Cc1cc(CNCCN(C)C)c(C)n1-c1cc(S(=O)(=O)N2CCOCC2)ccc1N1CCCC1 the results were TrxR1 inh 89.1µM, TrxR1 substrate inactive, Giardia killer inactive and PI4K2A block inactive.
`CC(=O)NC(Cc1ccc(O)cc1)C(=O)NCC(N)C(=O)c1ccccc1` (centres undefined) gave TrxR1 inh inactive and TrxR1 substrate inactive.
C(=C\c1ccnc2ccccc12)/c1ccc(N2CCNCC2)cc1 was read as TrxR1 inh inconclusive and TrxR1 substrate inactive.
For CCCN(Cc1ccc(N(C)C)cc1)CC1CC1 the results were TrxR1 inh inactive, GALK inhibitor inactive, TrxR1 substrate inactive, Giardia killer inactive, PI4K2A block inactive and Coupling enz -50.
For O=C(CN(C1CCCCC1)S(=O)(=O)c1ccccc1)NCc1ccco1 the results were TrxR1 inh 28µM, GALK inhibitor inactive, TrxR1 substrate inactive, Giardia killer inactive, PI4K2A block inactive and Coupling enz inactive.
Cc1ccc2c(c1)ncc[n+]2CC(=O)c1ccc(F)cc1 was read as TrxR1 inh inactive and TrxR1 substrate inactive.
O=c1cc2oc3cc(O)c(O)cc3c(-c3ccccc3O)c-2cc1O was read as TrxR1 inh inconclusive, GALK inhibitor inactive, TrxR1 substrate inactive, Giardia killer inactive, PI4K2A block inactive and Coupling enz inactive.
For O=C(CCS(=O)(=O)c1ccc(Br)cc1)Nc1cc(F)ccc1F the results were TrxR1 inh 35µM, GALK inhibitor inactive, TrxR1 substrate inactive, Giardia killer inactive, PI4K2A block inactive and Coupling enz inactive.
Screening COc1ccccc1N1CCN(CC(O)COc2cc(OC)c(OC)c(OC)c2)CC1 (centres undefined) returned PI4K2A block inactive.
